High-throughput results deposited in PubChem BioAssay by National Center for Advancing Translational Sciences (NCATS).
Most compounds without a hit are left out; they make up all but 10% or so of the library.
Gal4-VP16 FLuc – inhibits Gal4-VP16 luciferase reporter, ROR gamma counter-screen. actives 3.5% (n = 310,000). Potency, µM (doses to about 53.6 µM), for inactives: top-dose activity, negative = inhibition, hits mostly inhibitors. AID 2546. Drosophila S2 Gal4-VP16 UAS-luciferase, luminescence, 20 h;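 note: Gal4-VP16 expression switched on by copper sulfate through the metallothionein promoter; % is set by controls: 0 for no effect and ±100 for the full control effect; nearly all actives have a fitted effect of over 50% in size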
RORgamma inh – ROR gamma (mouse) transcription inhibition; Potency, µM (top dose mostly 53.6 µM), for inactives: at the top dose activity change, negative = inhibition, hits mostly inhibitors; Drosophila S2 Gal4-RORgamma UAS-luciferase reporter, 20 h; AID 2551; actives 5.4% (n = 310,000); P51450; note: % is set by controls: 0 for no effect and ±100 for the full control effect; nearly all actives have a fitted effect of over 60% in size
Target sequence (P51450 whole entry, looked up, the tested form may be a part): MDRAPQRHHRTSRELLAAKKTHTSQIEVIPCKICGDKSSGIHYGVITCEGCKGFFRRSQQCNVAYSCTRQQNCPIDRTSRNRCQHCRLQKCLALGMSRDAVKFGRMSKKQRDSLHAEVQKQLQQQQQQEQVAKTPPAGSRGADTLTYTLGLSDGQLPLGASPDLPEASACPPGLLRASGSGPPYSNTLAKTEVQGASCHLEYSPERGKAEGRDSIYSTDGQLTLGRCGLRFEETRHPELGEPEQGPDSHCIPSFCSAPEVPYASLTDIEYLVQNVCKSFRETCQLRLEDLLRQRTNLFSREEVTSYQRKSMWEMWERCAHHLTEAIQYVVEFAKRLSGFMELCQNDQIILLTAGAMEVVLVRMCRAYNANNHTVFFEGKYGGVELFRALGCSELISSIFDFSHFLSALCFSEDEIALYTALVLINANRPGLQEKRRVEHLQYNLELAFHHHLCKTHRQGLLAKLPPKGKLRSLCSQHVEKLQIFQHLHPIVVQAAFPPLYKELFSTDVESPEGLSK
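In this cell-based reporter format, copper sulfate (700 uM final) drives Gal4–ROR gamma fusion expression from a metallothionein promoter in Drosophila Schneider cells; compounds preincubated 1 hr, reporter read after 20 hr at ambient temperature.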
ELG1 DNA repair – ELG1-dependent DNA repair inhibition; AID 504467; actives 2.3% (n = 330,000); Potency, µM (series often up to 46.1 µM), for inactives: at the highest dose activity change, negative = inhibition, hits mostly inhibitors; HEK293T ELG1-luciferase reporter, luminescence, 16 h; DNA damage induced by 5-fluorouridine; note: % is set by controls: 0 for no effect and ±100 for the full control effect; nearly all actives have a fitted effect of over 55% in size
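DMSO vehicle served as the neutral condition. Each well held 2,000 cells given 5-fluorouridine plus compound; after 16 hr at 37 °C/5% CO2, ONE-Glo was added and luciferase measured 30 min later.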
MCF10A rerep – induces DNA re-replication in MCF 10a normal breast cells | MCF 10A DNA re-replication, Hoechst nuclear intensity, 48 h | actives 2.9% (n = 350,000) | Potency, µM (doses to about 46.1 µM), for the others: at the top dose activity, positive = re-replication, usual class: activators; note: % of control where 0% means no effect; nearly all actives have a fitted effect of over 50% in size
SW480 rereplic – induces DNA re-replication in SW480 colon adenocarcinoma cells. Potency, µM (top dose mostly 46.1 µM), inactives show at the top dose re-replication activation, usual class: activators. actives 1.8% (n = 340,000). SW480 DNA re-replication, Hoechst DNA content imaging, 48 h; note: % of control where 0% means no effect; nearly all actives have a fitted effect of over 55% in size
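Hoechst fluorescence of nuclei (405 nm excitation, 500-530 nm emission) measured by plate-scanning imager after 48 hr compound exposure at 37 C; re-replication scored as increased number of nuclei with elevated intensity.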
* marks the source's active call; other numbers are inactive results; [ ] = remark or other dose. Calls come from the whole dose curve; as a rule, active = well fitted curve in the direction sought with a large enough effect; inconclusive = small, poorly fitted or top-dose-only effect, or another doubt; inactive = no such curve, though single readings can be large; an effect the other way counts as inactive or inconclusive. Potency is the fitted concentration of half-maximal effect.

For CCOc1ccccc1C(=O)OCC(=O)Nc1nnc(-c2ccccc2)o1 the results were ELG1 DNA repair 25%, MCF10A rerep 12% and SW480 rereplic -2%.
CC(=O)N1CCc2cc(S(=O)(=O)CCC(=O)Nc3ccc(Cl)cc3F)ccc21 was read as Gal4-VP16 FLuc -4%, RORgamma inh -12%, ELG1 DNA repair 11%, MCF10A rerep 6% and SW480 rereplic inconclusive.
Cc1nnc(SCc2nnc(-c3cccs3)o2)n1Cc1ccccc1 was read as Gal4-VP16 FLuc -17%, RORgamma inh -23%, ELG1 DNA repair 24%, MCF10A rerep -3% and SW480 rereplic -2%.
O=C(Nc1ccccc1Cl)c1ccc2c(=O)n3c(nc2c1)CCC3 was read as ELG1 DNA repair inconclusive, MCF10A rerep 6% and SW480 rereplic -5%.
O=C(CN1CCN(C(c2ccccc2)c2ccccc2)CC1)N1N=CCC1c1ccccc1 (stereo unspecified) was read as Gal4-VP16 FLuc -8%, RORgamma inh 0%, ELG1 DNA repair inconclusive, MCF10A rerep 15% and SW480 rereplic -45%.
`COC(C(=O)Nc1ccnn1C1CCN(Cc2ccc(Cl)s2)CC1)c1ccccc1` (stereo unspecified) gave Gal4-VP16 FLuc 15%, RORgamma inh 0%, ELG1 DNA repair -6%, MCF10A rerep 6% and SW480 rereplic inconclusive.
`Cc1ccccc1OCc1n[nH]c(=S)n1-c1cccc(Cl)c1` gave Gal4-VP16 FLuc 4.5µM*, RORgamma inh 4µM*, ELG1 DNA repair 11%, MCF10A rerep -1% and SW480 rereplic 3%.
For O=C(CSc1ccccc1)Nc1nc2ccccc2[nH]1 the results were Gal4-VP16 FLuc inconclusive, RORgamma inh 13µM*, ELG1 DNA repair inconclusive, MCF10A rerep inconclusive and SW480 rereplic inconclusive.
Screening O=C(O)CSc1cc(C(=O)c2cc(F)ccc2O)cn2c(=O)c3c(-c4ccccc4)csc3nc12 returned Gal4-VP16 FLuc -17%, RORgamma inh 35µM*, ELG1 DNA repair -4%, MCF10A rerep 13µM* and SW480 rereplic -20%.
Screening Nc1c(Cl)ncnc1N1CCCC1 returned Gal4-VP16 FLuc 2%, RORgamma inh -3%, ELG1 DNA repair 10%, MCF10A rerep -1% and SW480 rereplic -1%.
For COc1ccc(Cc2noc(CN3CCCC(OCc4ccccn4)C3)n2)cc1OC (stereo unspecified) the results were Gal4-VP16 FLuc -13%, RORgamma inh 14%, ELG1 DNA repair -3%, MCF10A rerep 15% and SW480 rereplic -32%.
For O=C(NNC(=O)c1ccc(F)cc1)c1ccncc1 the results were Gal4-VP16 FLuc -7%, RORgamma inh 2%, ELG1 DNA repair -2%, MCF10A rerep -2% and SW480 rereplic -6%.
Screening O=C(Cn1nc(-c2ccccc2)ccc1=O)Nc1cccc(NC(=O)c2ccccn2)c1 returned Gal4-VP16 FLuc 1%, RORgamma inh -1% and ELG1 DNA repair -4%.
For NC(=S)n1[nH]c(-c2ccc([N+](=O)[O-])cc2)c(N=Nc2ccc(Cl)cc2)c1=O the results were Gal4-VP16 FLuc inconclusive, RORgamma inh 0.4µM*, ELG1 DNA repair 2.9µM*, MCF10A rerep -8% and SW480 rereplic 17%.
For CCCn1c(SCC(=O)N(C)C2CCS(=O)(=O)C2)nc2sc3c(c2c1=O)CCC3 (stereo unspecified) the results were ELG1 DNA repair -21%, MCF10A rerep 11% and SW480 rereplic 18µM*.
Screening COc1cccc(CS(=O)(=O)c2ccccc2)c1 returned Gal4-VP16 FLuc -5% and RORgamma inh -13%.
Screening CC(C)(C)OC(=O)N1CCC[C@H]1C(=O)O returned Gal4-VP16 FLuc 2%, RORgamma inh -2%, ELG1 DNA repair inconclusive, MCF10A rerep 24% and SW480 rereplic -21%.
For CC(c1ccccc1)n1cnc2ccccc21 (stereo unspecified) the results were Gal4-VP16 FLuc -12%, RORgamma inh 13µM*, ELG1 DNA repair -8%, MCF10A rerep 4% and SW480 rereplic 0%.
Cc1cc(-c2ccccc2)nc(Nc2nc3c(C)cccc3c(=O)[nH]2)n1 was read as MCF10A rerep 9.2µM* and SW480 rereplic -1%.
For S=C(NC1CCCCC1)N1CCC([C@H]2C=NC=N2)CC1 the results were Gal4-VP16 FLuc -1%[17 µM] and RORgamma inh 10%[16.9 µM].
Screening CCOC(=O)C1CCCN(C2=NC(=O)/C(=C/c3ccc(OC)c(OC)c3)S2)C1 (stereo unspecified) returned Gal4-VP16 FLuc 2%, RORgamma inh 10%, ELG1 DNA repair -8%, MCF10A rerep -2% and SW480 rereplic 4%.
For CC(=O)c1cc(CN2CCC(C(=O)Nc3ccc(-n4nc(C)cc4C)cc3)CC2)cs1 the results were MCF10A rerep 19% and SW480 rereplic 3%.
`S=c1c2c(nc3nc[nH]n13)CCC2` gave Gal4-VP16 FLuc 0.89µM*, RORgamma inh inconclusive, ELG1 DNA repair -5%, MCF10A rerep 1% and SW480 rereplic inconclusive.
For c1ccc(C2=Nn3c(nnc3-c3ccncc3)SC2)cc1 the results were Gal4-VP16 FLuc -1%, RORgamma inh 6%, ELG1 DNA repair 8.2µM*, MCF10A rerep 8% and SW480 rereplic inconclusive.
Screening Cn1c(SCC(=O)N(C2CCCCC2)C2CCCCC2)nnc1-c1cccs1 returned Gal4-VP16 FLuc -2%, RORgamma inh -20%, ELG1 DNA repair inconclusive, MCF10A rerep 13µM* and SW480 rereplic inconclusive.
CCCNC(=S)Nc1cc2oc3ccccc3c2cc1OC was read as Gal4-VP16 FLuc 7.1µM*, RORgamma inh 4.5µM*, ELG1 DNA repair 5%, MCF10A rerep 16% and SW480 rereplic inconclusive.
CCOc1ccccc1C(=O)NC(C(=O)OCC(=O)Nc1nnc(-c2ccccc2)o1)C(C)C (stereo unspecified) was read as Gal4-VP16 FLuc 5µM*, RORgamma inh 2.2µM*, ELG1 DNA repair -18%, MCF10A rerep 22% and SW480 rereplic 4%.
For Cc1cc(Nc2ccc(Cl)cc2)n(-c2cccc(Cl)c2)n1 the results were Gal4-VP16 FLuc 0%, RORgamma inh -23%, ELG1 DNA repair 2%, MCF10A rerep 26µM* and SW480 rereplic inconclusive.
Screening COc1ccc(S(=O)(=O)N2CCOC2CNC(=O)C(=O)NCCc2c[nH]c3ccccc23)cc1 (stereo unspecified) returned Gal4-VP16 FLuc 2%, RORgamma inh inconclusive, ELG1 DNA repair inconclusive, MCF10A rerep 4% and SW480 rereplic 0%.
Clc1ccccc1-c1nnc(-c2cccnc2)o1 was read as Gal4-VP16 FLuc -5%, RORgamma inh 1%, ELG1 DNA repair inconclusive, MCF10A rerep -1% and SW480 rereplic -10%.
For Cc1cc(C)c(S(=O)(=O)OC[C@H]2C=CC[C@@H](CCC[C@H]3O[C@H](C(=O)OC(C)C)CC[C@@H]3C)O2)c(C)c1 the results were Gal4-VP16 FLuc 1% and RORgamma inh -1%.
